# The list is not random: actives were taken first. Their share in the collection is about 6.1%.
# S2 tox: viability counter-screen for ATXN expression inhibitors; S2 cells (HEK-293 line with an ATXN2-luciferase reporter) viability, CellTiter-Fluor protease fluorescence, 24 h; Potency, µM (top dose mostly 56.7 µM), hits mostly cytotoxic; 400,000 compounds, 0.49% hits; also: nearly all actives have a fitted effect of over 40% in size
# RORgamma inh: blocks mouse ROR gamma transcriptional activity; Drosophila S2 Gal4-RORgamma UAS-luciferase reporter, 20 h; Potency, µM (titrated, usually from 53.6 µM), inactives show at the top dose activity change, negative = inhibition, most hits filed as inhibitors; 310,000 compounds, 5.4% hits; AID 2551; also: % is scaled to controls: 0 for no effect and ±100 for the full control effect; nearly all actives have a fitted effect of over 60% in size
# Target sequence (P51450 whole entry, looked up, the tested form may be a part): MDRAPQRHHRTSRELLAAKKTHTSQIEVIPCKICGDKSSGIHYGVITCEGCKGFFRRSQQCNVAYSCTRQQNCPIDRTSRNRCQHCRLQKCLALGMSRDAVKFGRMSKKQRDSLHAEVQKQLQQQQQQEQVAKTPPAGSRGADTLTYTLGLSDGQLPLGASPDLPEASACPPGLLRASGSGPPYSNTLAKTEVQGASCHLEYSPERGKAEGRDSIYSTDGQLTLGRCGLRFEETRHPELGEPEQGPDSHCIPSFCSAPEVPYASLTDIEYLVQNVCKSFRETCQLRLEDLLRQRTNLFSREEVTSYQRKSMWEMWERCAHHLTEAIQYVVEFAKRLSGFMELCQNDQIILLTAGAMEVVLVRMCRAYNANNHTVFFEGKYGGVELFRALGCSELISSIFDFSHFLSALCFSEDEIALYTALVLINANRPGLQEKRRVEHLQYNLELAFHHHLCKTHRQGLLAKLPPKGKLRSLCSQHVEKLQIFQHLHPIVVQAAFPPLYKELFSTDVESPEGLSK
#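 Using a luciferase readout, inhibitors were identified by reduced reporter activity in Drosophila cells coexpressing a copper-inducible Gal4–ROR gamma fusion and UAS-driven Photinus luciferase, incubated 20 hr after 700 uM copper sulfate.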
# Gal4-VP16 FLuc: counter-screen for ROR gamma inhibitors: Gal4-VP16 reporter; Potency, µM (top dose mostly 53.6 µM), for the others: top-dose activity, negative = inhibition, most hits filed as inhibitors; Drosophila S2 Gal4-VP16 UAS-luciferase, luminescence, 20 h; AID 2546; 310,000 compounds, 3.5% hits;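 also: Gal4-VP16 expression switched on by copper sulfate through the metallothionein promoter; % is scaled to controls: 0 for no effect and ±100 for the full control effect; nearly all actives have a fitted effect of over 50% in size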
# HepG2 tox: counter-screen for TGF-b inhibitors: cytotoxicity in HepG2 cells | Potency, µM (top dose mostly 46.1 µM), for inactives: at the highest dose activity change, negative = cytotoxicity, most hits filed as cytotoxic | 410,000 compounds, 0.76% hits | HepG2 CAGA-GFP viability, ATP luminescence, 18 h
#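 HepG2 CAGA-GFP cells (1000/well, DMEM with 1% FBS) received compound, then TGF-beta at 500 pg/mL final, and were incubated 18 hours at 37 degrees C. Viability was read by CellTiter-Glo luminescence. Media-only wells were set as complete cell-killing and DMSO as no toxicity.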
# ATXN2 expr inh: inhibitors of ATXN2 expression; HEK-293 ATXN2-luciferase reporter, luminescence, 24 h; Potency, µM (top dose mostly 57 µM), for inactives: at the top dose activity change, negative = inhibition, actives largely listed as inhibitors; 360,000 compounds, 0.72% hits; AID 1745845; also: % is scaled to controls: 0 for no effect and ±100 for the full control effect; nearly all actives have a fitted effect of over 55% in size
#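 ATXN2-luciferase reporter cells (luciferase flanked by upstream and downstream ATXN2 gene portions) were treated 24 h at 37 °C with compounds at up to 57 uM. SteadyGlo luminescence gave expression; GF-AFC fluorescence gave viability.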
# TGFb SMAD3 inh: blocks TGF-b signaling; HepG2 CAGA-GFP TGF-b/SMAD3 reporter, GFP fluorescence, 18 h; TGF-beta stimulated, 500 pg/mL final; Potency, µM (top dose mostly 46.1 µM), inactives show at the top dose activity, negative = inhibition, most hits filed as inhibitors; 410,000 compounds, 1.2% hits; also: % is scaled to controls: 0 for no effect and ±100 for the full control effect; nearly all actives have a fitted effect of over 65% in size
#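 GFP signal (ex488/em500-530) from TGF-beta-stimulated HEPG2 CAGA-GFP cells, 500 pg/mL final, 18 h at 37 degrees C in DMEM plus 1% FBS, normalized to unstimulated and DMSO-stimulated controls.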
# * = called active by the depositor; i = inactive; ? = inconclusive; nt = no result shown; [ ] = dose if it differs, or a comment. Calls follow the shape of the dose curve; as a rule, active = well fitted curve in the direction sought with a large enough effect; inconclusive = small, poorly fitted or top-dose-only effect, or another doubt; inactive = no such curve, though single readings can be large; an effect the other way counts as inactive or inconclusive. Potency is read from the fitted curve at half-maximal effect.
SMILES,S2 tox,RORgamma inh,Gal4-VP16 FLuc,HepG2 tox,ATXN2 expr inh,TGFb SMAD3 inh
CC1=C(C(=O)OC2CCCC2)C(c2cccc(Cl)c2Cl)CC(=O)N1 (centres undefined),i,nt,nt,-78%,-17%,?
Cc1n[nH]c(=S)n1/N=C/c1cccc(OCc2ccccc2)c1,i,36%,-7%,-38%,23%,-5%
C/C(=N\NC(=O)c1ccc(-c2ccccc2)cc1)C1C(=O)c2ccccc2C1=O,?,?,12%,-89%,?,13µM*
COc1ccc(-c2nc(C)c(CCNS(=O)(=O)c3cc(C)c(C)cc3C)s2)cc1,?,nt,nt,-25%,?,11µM*
CCN(CC)S(=O)(=O)c1ccc(NC(=O)c2c(C)oc3ncnc(N4CCCCC4)c23)cc1,i,nt,nt,-27%,-19%,-8%
Cc1ccc(Cn2ccn(Cc3ccc(C)cc3)c(=O)c2=O)cc1,nt,nt,nt,1%,nt,nt
Cc1ccc(C)c(NC(=O)CSc2nc(=O)n(CCN(C)C)c3c2CCC3)c1,nt,nt,nt,-2%,nt,0%
CCC(C(=O)Nc1ccccc1)n1nc(-c2cc(C)ccc2C)ccc1=O (centres undefined),i,nt,nt,-20%,-8%,?
COC(=O)C1=NN(C(=O)c2cccc(Br)c2)C(O)(c2ccc(Cl)cc2)C1 (centres undefined),?,-29%,-30%,-79%,nt,?
Cc1ccc(-c2csc3ncnc(Sc4nnnn4-c4ccccc4)c23)cc1,nt,nt,nt,-97%,nt,6.3µM*
CCc1ccc(-c2cn3c(n2)sc2cc(C(=O)NCCC4=CCCCC4)ccc23)cc1,nt,nt,nt,-39%,nt,?
C=CCn1c(-c2ccncc2)n[nH]c1=S,i,10µM*,-18%,1%,0%,1%
Cc1cccc(C(=O)NC(=S)Nc2ccccc2C(F)(F)F)c1,i,4.5µM*,5.6µM*,-18%,45%,?
CC(=O)c1cn(CCOc2cc(C)ccc2C)c2ccccc12,i,?,4µM*,-1%,-24%,-5%
O=C(NCC1CCCO1)Nc1ccccc1 (centres undefined),i,0%,4%,-11%,0%,33%
Cc1ccc(Cn2c(C(=O)O)c(CNC3CCCCCC3)c3ccc(C)cc32)cc1,i,nt,nt,-5%,-2%,?
Cc1ccc(NC(=O)CSc2nc(-c3cccs3)nc3cc(=O)[nH]n23)cc1,i,nt,nt,-1%,3%,-3%
COCc1c(C(=O)N2CCN(C3CCCC3)CC2)cnn1-c1nccc(-c2cc(C)sc2C)n1,i,nt,nt,nt,nt,nt
O=c1[nH]c(=S)[nH]c2nc(-c3cccs3)cc(C(F)(F)F)c12,i,11µM*,-12%,-73%,20%,13%
COc1ccc(CN=C2NN=C(c3ccccc3)CS2)cc1,i,2µM*,-2%,-16%,12%,-23%
C=CCNC(=S)NNC(=O)c1cc(-c2cccnc2)nc2ccccc12,i,-42%,-22%,-15%,5%,-13%
COc1ccc(-n2c(CCNC(=O)c3ccc(-c4cccc(F)c4)cc3)nnc2SC)cc1,i,nt,nt,nt,nt,nt
Cc1c(Cl)cccc1NC(=S)NCc1ccc(F)cc1,i,2.2µM*,5µM*,-25%,-24%,1%
CCOC(=O)c1sc(NC(=O)Nc2ccccc2F)nc1C,i,7.9µM*,8.9µM*,-21%,0%,17%
Cc1ccc(NC(=S)N/N=C/c2ccc(OCCC(C)C)cc2)c(C)c1,i,6.3µM*,3.2µM*,-36%,-4%,?
SMILES,S2 tox,RORgamma inh,Gal4-VP16 FLuc,HepG2 tox,ATXN2 expr inh,TGFb SMAD3 inh
COC(=O)c1ccc(C(=O)OC)c(NC(=S)N2CC(C)CC(C)C2)c1 (centres undefined),i,11µM*,14%,13%,-2%,3%
Oc1ccccc1/C=N/Nc1nccnc1Cl,?,13µM*,?,-31%,?,0%
Cc1c(CCO)c(=O)[nH]n1C(=O)c1ccc(F)cc1,i,10µM*,11µM*,-14%,27%,-1%
Cc1nc(C(=O)NCC(=O)c2ccc(Cl)cc2)c(C(F)(F)F)o1,i,?,13%,8%,-6%,-16%
COc1ccc(CC(N)c2csc(NC(=O)Nc3ccccc3-c3ccccc3)n2)cc1 (centres undefined),nt,nt,nt,16µM*,?,?
c1ccc(-c2nc3ccccc3o2)nc1,i,-11%,-13%,-2%,35%,?
O=C(N/N=C/c1coc2ccccc2c1=O)c1cn(-c2ccccc2)nc1-c1ccc(F)cc1,i,4%,-1%,2%,-11%,-18%
COc1cccc(NC(=S)Nc2ccc(F)cc2)c1,i,16µM*,?,0%,5%,0%
O=C(COC(=O)Cn1cnc2ccccc21)Nc1cc2c(cc1Cl)C(=O)c1ccccc1C2=O,?,2.8µM*,?,-18%,nt,-4%
CCOC(=O)Cn1c(=O)n(CC2CCCO2)c2nc(-c3ccc(C(C)C)cc3)nc(C(N)=O)c21 (centres undefined),i,nt,nt,-11%,-5%,1%
CCOC(=O)c1ccc(CN(Cc2ccc(F)cc2)S(=O)(=O)c2ccc(F)c(C(=O)Nc3cc(Cl)ccc3OC)c2)cc1,nt,nt,nt,7%,nt,2%
CCc1nn(CC(=O)NCc2ccco2)c(=O)c2cc3c(OC)cccc3n12,i,nt,nt,-18%,-11%,-1%
COc1ccc(C(=O)CN2C(=O)c3ccccc3S2(=O)=O)cc1,i,5.6µM*,?,-26%,0.5µM*,0%
Cc1c(Cl)cccc1NC(=S)NCc1ccccc1Cl,i,1.1µM*,1.6µM*,-44%,-1%,?
CC(=O)c1cccc(NC(=S)NC(=O)c2cncc(Br)c2)c1,i,10µM*,18µM*,-4%,nt,6%
COc1cccc(CNC(=O)C(C)n2ncn3cccc3c2=O)c1OC (centres undefined),i,nt,nt,-1%,-3%,27%
Cc1ccc(C2CC2c2n[nH]c(=S)n2-c2ccc(C)cc2)cc1 (centres undefined),i,3.2µM*,5.6µM*,-18%,2%,14%
C[N+](C)(C)CC(O)CC(=O)[O-] (centres undefined),i,nt,nt,nt,14%,nt
COc1cccc(-c2csc(N3CCN(C(=S)Nc4cccc(Cl)c4)CC3)n2)c1,?,2.8µM*,18µM*,-55%,?,?
O=C(Nc1cccc(F)c1)c1ccc(-c2ccccc2)s1,?,nt,nt,-27%,21%,-8%

# High-throughput results deposited in PubChem by National Center for Advancing Translational Sciences (NCATS).
